Values without a mark were called inactive. Rule as the data show it, unless noted: active = inhibition above about 25%; inactive = the rest.
Tests used:
[1] = biological target: Nuclear receptor coactivator 1 (Homo sapiens) (UniProt Q15788); experiment: NCOA1 GAL4-fusion reporter inhibition – cell-based, luminescence, quadruplicate, confirmation (AID 588820;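 active = mean inhibition above 46.68%, the untreated control wells mean plus 3 SD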;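 also: 0% = DMSO wells and 100% = gossypol 36 µM treated wells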); conditions: HEK293 GAL4-SRC1 luciferase reporter, at 3.6 µM, stronger effect = higher value
[2] = repression of VP16-driven luciferase reporter – cell-based, luminescence, high throughput, counter-screen for SRC1 inhibitor project (AID 588824); conditions: cell-based VP16 transactivation luciferase luminescence; at 3.6 µM; stronger effect = higher value

Chain of Nuclear receptor coactivator 1 (Homo sapiens) (Q15788 whole entry, looked up, the tested form may be a part): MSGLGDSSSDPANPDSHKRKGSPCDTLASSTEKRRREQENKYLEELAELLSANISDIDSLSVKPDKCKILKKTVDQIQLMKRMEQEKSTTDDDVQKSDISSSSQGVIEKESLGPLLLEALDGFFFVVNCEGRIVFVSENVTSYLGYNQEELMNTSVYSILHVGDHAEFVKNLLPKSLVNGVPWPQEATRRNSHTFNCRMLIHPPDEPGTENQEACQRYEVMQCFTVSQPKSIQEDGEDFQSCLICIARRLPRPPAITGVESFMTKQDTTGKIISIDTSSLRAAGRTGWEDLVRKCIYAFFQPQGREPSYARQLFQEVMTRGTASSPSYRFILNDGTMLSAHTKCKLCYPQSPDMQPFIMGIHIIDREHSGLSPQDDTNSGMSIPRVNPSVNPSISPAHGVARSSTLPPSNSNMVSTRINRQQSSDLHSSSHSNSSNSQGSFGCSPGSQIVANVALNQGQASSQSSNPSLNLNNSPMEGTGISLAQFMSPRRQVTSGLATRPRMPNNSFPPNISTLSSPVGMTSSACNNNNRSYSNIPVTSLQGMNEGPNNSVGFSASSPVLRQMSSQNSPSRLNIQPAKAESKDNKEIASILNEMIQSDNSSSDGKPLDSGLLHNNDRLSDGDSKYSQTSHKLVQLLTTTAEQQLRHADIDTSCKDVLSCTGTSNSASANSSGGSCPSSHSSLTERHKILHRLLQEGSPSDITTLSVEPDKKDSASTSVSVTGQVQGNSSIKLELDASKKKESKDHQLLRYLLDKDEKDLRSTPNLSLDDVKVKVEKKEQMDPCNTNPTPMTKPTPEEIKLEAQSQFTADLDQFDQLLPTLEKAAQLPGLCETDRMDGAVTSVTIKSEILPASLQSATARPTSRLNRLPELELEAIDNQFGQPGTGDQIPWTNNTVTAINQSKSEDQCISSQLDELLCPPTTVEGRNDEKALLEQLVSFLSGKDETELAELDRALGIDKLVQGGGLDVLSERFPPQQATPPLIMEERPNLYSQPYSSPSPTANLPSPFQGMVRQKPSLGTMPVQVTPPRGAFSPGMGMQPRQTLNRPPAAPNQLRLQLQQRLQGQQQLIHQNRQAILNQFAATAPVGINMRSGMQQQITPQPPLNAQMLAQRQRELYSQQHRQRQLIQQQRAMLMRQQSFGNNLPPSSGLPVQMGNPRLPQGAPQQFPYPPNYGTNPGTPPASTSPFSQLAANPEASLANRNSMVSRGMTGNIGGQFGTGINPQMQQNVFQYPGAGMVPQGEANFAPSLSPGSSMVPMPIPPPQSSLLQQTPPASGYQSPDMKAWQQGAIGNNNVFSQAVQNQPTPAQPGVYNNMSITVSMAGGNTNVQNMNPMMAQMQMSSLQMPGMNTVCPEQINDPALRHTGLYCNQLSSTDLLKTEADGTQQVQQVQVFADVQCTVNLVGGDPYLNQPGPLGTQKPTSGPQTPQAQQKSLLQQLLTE

Structure (SMILES) | inhibition [1] | inhibition [2]
CCCc1cc(=O)oc2c(C)c(O[C@@H]3O[C@H](CO)[C@@H](O)[C@H](O)[C@H]3O)ccc12 | -6.26% | -0.67%
COc1cc(OC)c(OC)cc1/C=C1\CC(C)C/C(=C\c2cc(OC)c(OC)cc2OC)C1=O (centres undefined) | -33.6% | 2.73%
NS(=O)(=O)c1ccc(Nc2nc(-c3cccnc3)cs2)cc1 | 15.8% | 11.7%
Cc1ccccc1CN1CCN(C(=O)CC(C)C)CC1 | -18.4% | -7.73%
c1ccc(-c2csc3ncnc(NCCN4CCOCC4)c23)cc1 | 27.7% | 22.6%
O=C(CSc1nc2ccccc2[nH]1)Nc1cccc(S(=O)(=O)N2CCOCC2)c1 | 3.06% | -4.53%
CCCN(CCC)CCCNC(=O)c1cn(C)c2ccc(S(=O)(=O)N(C)C3CCCCC3)cc2c1=O | -13.7% | -9.68%
